Consider 19 molecules from PubChem BioAssay (Tox21).

Records with an inconclusive call do not appear. More than one record can exist for a structure, and the calls need not agree. Active and inactive are the calls of the source. Unless noted, the call rests on the fitted dose curve; in most records, active means well fitted curve in the direction sought with a large enough effect in the repeat runs; inconclusive means weak or mixed curves; inactive means no such curve, though single readings can be large; an effect the other way counts as inactive or inconclusive.

A short description of experiment [1]: qHTS assay to identify small molecule agonists of the vitamin D receptor (VDR) signaling pathway - cell viability counter screen (AID 743224). Further: series mostly up to about 63 µM; nearly all actives have a fitted effect of over 50% in size. Put shortly: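 Plated VDR-bla cells (4 h, 37C) received compound, incubated 16 h, then LiveBLAzer substrate 2 h RT; CellTiter-Glo added afterwards, luminescence read at 30 min.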
On the technique in general: In qHTS, concentration-response curves come from the screen itself.

The nature of experiment [2]: qHTS assay to identify small molecule antagonists of the vitamin D receptor (VDR) signaling pathway - cell viability counter screen (AID 743225). Further: nearly all actives have a fitted effect of over 50% in size. The method, boiled down: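 Same-well multiplex: following 16 h treatment of HEK 293T cells carrying a UAS-driven beta-lactamase reporter with compound and agonist (3 nM final), and a 2 h FRET substrate step, CellTiter-Glo was added and luminescence read after 30 min.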

The nature of experiment [3]: qHTS assay to identify small molecule agonists of the NFkB signaling pathway (AID 1159509; active means well fitted curve in the direction sought with a large enough effect in the signal ratio in the repeat runs, not every such curve was filed as active; the % refers to the signal ratio; further: series mostly up to about 61 µM). Put shortly: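 NFkB-bla ME-180 cells carry a beta-lactamase reporter under an NF-kB response element. They were plated overnight, then exposed to compounds for 5 h at 37 C. Read-out is LiveBLAzer FRET after 1.5 hr at room temperature (405 nm excitation; 460/530 nm emission).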

The nature of experiment [4]: qHTS assay to identify small molecule agonists of the NFkB signaling pathway - cell viability counter screen (AID 1159515; calls by dose curve; further: series mostly up to about 61 µM; nearly all actives have a fitted effect of over 55% in size). The method, boiled down: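 Using the same wells as the NFkB reporter read, ME-180 NFkB-bla cells given compounds for 5 hr were assessed for viability via CellTiter-Glo, with luminescence taken after a 30 min room-temperature incubation.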
The nature of experiment [5]: qHTS assay to identify small molecule agonists of the endoplasmic reticulum stress response signaling pathway - cell viability counter screen (AID 1159517; calls by dose curve;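 further: HeLa cells carrying an ER stress response element beta-lactamase reporter; series mostly up to about 61 µM; nearly all actives have a fitted effect of over 50% in size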). The method, boiled down:
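HeLa cells carrying an ESRE-driven beta-lactamase reporter receive compound for 5 hr at 37 C. Cell viability is then gauged with CellTiter-Glo by luminescence, 30 min at room temperature.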

The nature of experiment [6]: qHTS assay to identify small molecule antagonists of the retinoid-related orphan receptor gamma (ROR-gamma) signaling pathway - cell viability counter screen (AID 1159520). Further: nearly all actives have a fitted effect of over 50% in size. Put shortly: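 Cytotoxicity was read from cellular ATP (CellTiter-Glo luminescence) after 16 hr at 37 C with 1 uM doxycycline induction. The inducer was added 2 hr after compound transfer to Tet-on ROR gamma CHO cells.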

Experiment [7] has as its target Nuclear receptor ROR-gamma (Homo sapiens) (UniProt P51449). In words: qHTS assay to identify small molecule antagonists of the retinoid-related orphan receptor gamma (ROR-gamma) signaling pathway (AID 1159521). The method, boiled down: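 Inducible-expression reporter assay: doxycycline (1 uM final) switched on RORγ in CHO cells bearing a ROR response element-luciferase construct, with test compounds present from 2 h beforehand. Decreased luminescence after 16 h defined antagonist activity.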

Experiment [8] can be described thus: qHTS assay to identify small molecule agonists of the AP-1 signaling pathway - cell viability counter screen (AID 1159525; calls by dose curve; further: nearly all actives have a fitted effect of over 55% in size). Put shortly: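 Luminescent ATP readout (Cell Titer Glo, 30 min RT), normalised to DMSO and tetra n-octyl ammonium bromide controls. Cells were ME-180 AP-1-bla in 0.5% dialyzed FBS Opti-MEM, with a 5 h, 37 °C compound exposure.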
A short description of experiment [9]: qHTS assay to identify small molecule agonists of the AP-1 signaling pathway (AID 1159526; calls by dose curve).
The target of experiment [10] is Retinoic acid receptor RXR-alpha (Homo sapiens) (UniProt P19793). In words: qHTS assay to identify small molecule agonists of the RXR signaling pathway (AID 1159527; calls by dose curve; further: nearly all actives have a fitted effect of over 35% in size; further: potency means the concentration at half of the fitted maximal effect). Put shortly: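 Compounds in DMSO were added to RXR-alpha-UAS-bla HEK 293T cells kept in 2% charcoal-stripped serum, and incubated 16 hr at 37 C with 5% CO2. Reporter signal came from a 2 hr B/G FRET substrate step.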
Retinoic acid receptor RXR-alpha (Homo sapiens), sequence (P19793 whole entry, looked up): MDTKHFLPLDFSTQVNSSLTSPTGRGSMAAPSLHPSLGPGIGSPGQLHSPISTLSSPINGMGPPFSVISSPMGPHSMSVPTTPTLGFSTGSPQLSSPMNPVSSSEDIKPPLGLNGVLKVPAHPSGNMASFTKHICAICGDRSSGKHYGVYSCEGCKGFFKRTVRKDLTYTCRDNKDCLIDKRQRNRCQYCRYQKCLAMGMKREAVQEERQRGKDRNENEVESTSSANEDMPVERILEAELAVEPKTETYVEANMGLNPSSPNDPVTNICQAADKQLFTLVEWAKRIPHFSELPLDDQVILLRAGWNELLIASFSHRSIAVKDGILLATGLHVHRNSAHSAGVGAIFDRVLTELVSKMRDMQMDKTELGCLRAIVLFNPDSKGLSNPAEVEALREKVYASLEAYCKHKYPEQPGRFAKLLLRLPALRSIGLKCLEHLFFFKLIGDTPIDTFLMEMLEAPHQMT

The nature of experiment [11]: qHTS assay to identify small molecule antagonists of the retinoid acid receptor (RAR) signaling pathway - cell viability counter screen (AID 1159551). Further: nearly all actives have a fitted effect of over 35% in size. The method, boiled down: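 Retinol-stimulated (1 uM final) C3RL4 cells, compound 6 h, 37 C; readout CellTiter-Glo luminescence (ATP) after 30 min RT incubation.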
The nature of experiment [12]: qHTS assay to identify small molecule agonists of the RXR signaling pathway - cell viability counter screen (AID 1159529). Put shortly:
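Counter screen: CellTiter-Glo luminescence. Cells: RXR-alpha-UAS-bla HEK 293T. Medium: 2% charcoal-stripped FBS. Treatment: 16 h, 37 C. Reagent incubation: 30 min, RT.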

Experiment [13] in a line: qHTS assay to identify small molecule antagonists of the retinoic acid receptor (RAR) signaling pathway (AID 1159552; further: nearly all actives have a fitted effect of over 50% in size). The method, boiled down:
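Antagonism of retinol-induced RARE reporter activity was measured in C3RL4 cells. Exposure to compounds and 1 uM final retinol lasted 6 hr at 37 C, with luminescence as endpoint.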

Experiment [14] can be described thus: qHTS assay to identify small molecule agonists of the retinoic acid receptor (RAR) signaling pathway (AID 1159553). Put shortly:
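Reporter readout comes from luciferase under RARE control in C3RL4 cells; compound exposure lasts 6 hr at 37 C in 5% CO2, and luminescence is recorded following a 30 min room-temperature incubation with reagent.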

A short description of experiment [15]: qHTS assay to identify small molecule agonists of the endoplasmic reticulum stress response signaling pathway (AID 1159516; active means well fitted activation curve with a large enough effect in the signal ratio in the repeat runs, not every such curve was filed as active; the % refers to the signal ratio). The method, boiled down: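 An ESRE-bla HeLa cell assay: compounds were pin-transferred from DMSO onto overnight-plated cells and left 5 hr at 37 C. Substrate was then loaded for 2 hr at room temperature before reading fluorescence at 460 nm and 530 nm.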

Consider `CCCCCCCC=O`, for which the molecule was classed as inactive in experiment [1], in experiment [2], in experiment [3], in [4], in experiment [6] and in [8]. In addition, the molecule was called inactive in experiment [11]. Also, the Potency entry in experiment [5], in experiment [7], in experiment [9] and in experiment [10] was “inactive” each time.

Take `CCCCCCC=O`: the molecule was called inactive in [1], in experiment [2], in experiment [3], in experiment [4], in experiment [6] and in experiment [8]. In addition, the molecule was called inactive in experiment [12], in experiment [11] and in experiment [13]. Also, the Potency entry in [5], in [7], in experiment [9], in [10] and in experiment [14] was “inactive” throughout.

`COc1ccc([N+](=O)[O-])cc1N`: the outcome in [1], in experiment [2], in experiment [3], in [4], in experiment [6] and in experiment [8] was inactive. Besides, the molecule was classed as inactive in [12] and in experiment [11]. Further, the Potency entry in experiment [5], in [7], in experiment [9], in experiment [10] and in experiment [14] was “inactive” in each case.

Consider `CC(C)CC(=O)CC(C)CC(C)C` (stereo not drawn), for which the outcome in [1], in experiment [2], in experiment [3], in experiment [4], in experiment [6] and in experiment [8] was inactive. In [11], the outcome was inactive. Also, the Potency entry in [5], in [7], in experiment [9], in [10] and in experiment [14] was “inactive” in each case.

As to `CC(=O)CC(C)(C)O`, the result in experiment [1], in [2], in experiment [3], in [4], in experiment [6] and in experiment [8] was inactive. Further, the molecule was classed as inactive in experiment [12], in experiment [11] and in [13]. For the same molecule, the Potency result in experiment [5], in experiment [7], in [9], in [10] and in experiment [14] was “inactive” throughout.

As for `CC1(C)OC[C@@H]2O[C@@]3(C(=O)O)OC(C)(C)O[C@H]3[C@@H]2O1`, the call in experiment [1], in [2], in [3], in [4], in experiment [6] and in experiment [8] was inactive. Further, the result in experiment [11] and in experiment [13] was inactive. Also, the Potency result in [5], in [7], in [9] and in experiment [14] was “inactive” in each case. Also, the Potency in experiment [10] was 21.9 µM (active) and inactive.

For the molecule `CC1(C)CC(N)CC(C)(CN)C1` (stereo not drawn), the result in experiment [1], in [2], in [3], in experiment [15], in [6] and in [8] was inactive. The molecule was classed as inactive in experiment [12], in experiment [11] and in [13]. Further, the Potency result in experiment [5], in experiment [7], in experiment [9], in [10] and in experiment [14] was “inactive” throughout.

`CC(C)OP(=O)(CP(=O)(OC(C)C)OC(C)C)OC(C)C`: the call in experiment [1], in experiment [2], in experiment [3], in [4], in experiment [6] and in [8] was inactive. Also, the molecule was classed as inactive in experiment [11]. For the same molecule, the Potency result in experiment [5], in [7], in experiment [9] and in experiment [10] was “inactive” throughout.

As for `CCCCCCCCCCCC(=O)OC`, the result in experiment [1], in [2], in experiment [3], in [4], in experiment [6] and in experiment [8] was inactive. Besides, in experiment [11], the result was inactive. The Potency entry in experiment [5], in [7], in [9] and in experiment [10] was “inactive” in each case.

Regarding `N[C@H](Cc1c[nH]c2ccccc12)C(=O)O`, the outcome in [1], in experiment [2], in experiment [3], in experiment [4], in experiment [6] and in experiment [8] was inactive. Moreover, the outcome in [11] and in [13] was inactive. For the same molecule, the Potency result in experiment [5], in [7], in experiment [9], in [10] and in [14] was “inactive” in each case.

`NCCCCCCN`: the result in experiment [1], in [2], in experiment [3], in experiment [4], in experiment [6] and in experiment [8] was inactive. For the same molecule, the result in experiment [11] was inactive. For the same molecule, the Potency result in experiment [5], in [7], in [9], in experiment [10] and in experiment [14] was “inactive” each time.

On to `CCO[Si](CCCN)(OCC)OCC`, for which the result in [1], in experiment [2], in experiment [3], in experiment [4], in experiment [15] and in experiment [6] was inactive. For the same molecule, the call in [8] and in experiment [11] was inactive. Besides, the Potency result in experiment [7] and in experiment [9] was “inactive” in each case. In experiment [10], the Potency is 19.5 µM (active) and inactive.

For `O=C(O)CCCCCCCCC(=O)O`, the molecule was called inactive in [1], in [2], in [3], in experiment [4], in experiment [6] and in experiment [8]. Also, the outcome in experiment [12] and in experiment [11] was inactive. The Potency entry in experiment [5], in experiment [7], in [9], in experiment [10] and in experiment [14] was “inactive” throughout.

Take `CC(=O)OC1CC(C)OC(C)O1` (stereo not drawn): the call in [1], in experiment [2], in [3], in experiment [4], in experiment [6] and in experiment [8] was inactive. The result in experiment [11] and in experiment [13] was inactive. For the same molecule, the Potency result in experiment [5], in experiment [7], in experiment [9], in [10] and in [14] was “inactive” each time.

As for `O=C(O)Cn1c(=O)n(Cc2ccc(Br)cc2F)c(=O)c2ccc(Cl)cc21`, the molecule was called inactive in experiment [1], in [2], in [3], in experiment [4], in [6] and in experiment [8]. Besides, the call in experiment [12] and in [11] was inactive. Moreover, the Potency entry in [5], in [7], in experiment [9], in experiment [10] and in experiment [14] was “inactive” each time.

As for `O=C(O)c1cc2ccccc2cc1O`, the outcome in [1], in experiment [2], in [3], in experiment [4], in [6] and in experiment [8] was inactive. The molecule was classed as inactive in experiment [11] and in experiment [13]. Also, the Potency entry in experiment [7], in experiment [9], in [10] and in experiment [14] was “inactive” throughout.

For `COC(=O)c1cccnc1`, the call in experiment [1], in experiment [2], in [3], in [4], in [15] and in experiment [6] was inactive. Moreover, the molecule was classed as inactive in experiment [8] and in [11]. The Potency entry in experiment [7], in experiment [9], in experiment [10] and in [14] was “inactive” throughout.

As for `CC(O)CC(C)(C)O` (stereo not drawn), the call in experiment [1], in [2], in [3], in [4], in [6] and in [8] was inactive. Besides, the call in [12] and in [11] was inactive. The Potency entry in [5], in experiment [7], in experiment [9], in [10] and in experiment [14] was “inactive” throughout.

Regarding `COC(=O)CCCC(=O)OC`, the call in [1], in experiment [2], in experiment [3], in experiment [4], in experiment [6] and in experiment [8] was inactive. For the same molecule, the result in [12] and in experiment [11] was inactive. The Potency entry in [5], in experiment [7], in experiment [9], in experiment [10] and in experiment [14] was “inactive” throughout.
